We go through 7 compounds from PubChem BioAssay (NCI).

Common to all, as to assay: NCI-60 one-dose screen, 48 h (100 = growth as untreated, 0 = no growth, -100 = all killed)
Settings in all cases: 10 µM unless noted

The test system of assay [1] is NCI-H23 lung.
Assay [2] deals with NCI-H226 lung.
Assay [3] has as its system HOP-62 NSCLC.
For assay [4], the system named is NCI-H460 lung.
The subject of assay [5] is HOP-92 NSCLC.
Assay [6] relates to NCI-H522 lung.
Assay [7] deals with A549/ATCC NSCLC.
Assay [8] has as its system 786-0 renal.
Assay [9] concerns COLO 205 colon.
Assay [10] has as its system DU-145 prostate.
Assay [11] has as its system K-562 leukemia.
In assay [12] the test system is MALME-3M melanoma.
For assay [13], the system named is MDA-MB-231 breast.
Assay [14] relates to SF-268 CNS.
In assay [15] the test system is SF-295 CNS.
Assay [16] deals with SF-539 CNS.
The subject of assay [17] is UACC-257 melanoma.
Assay [18] has as its system RXF 393 renal.
Assay [19] concerns M14 melanoma.

The panel holds about 83,000 compounds, 20% with a hit somewhere; the sample as a whole holds those more often.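 Compound tested at a single concentration for 48 hours in 96-well plates; a percent growth value below 10 was scored as active.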 Unmarked numbers belong to inactive results. The source made the active and inactive calls.

`O=C1/C(=C/c2ccc([N+](=O)[O-])cc2)COc2ccc(O)c(O)c21`: the growth in assay [1] is 11.1%; in [2] it was 50.9%; in assay [3], 4.16% (active); in assay [4], -17.2% (active); in [5], -4.37% (active); in [6], -52.7% (active). Besides, the growth in assay [7] was 34.5%; in assay [8], -60.5% (active); in assay [9] it was 16.3%; in [10], -19.1% (active); in assay [11], 5.31% (active); in assay [12], -44.2% (active). The growth in assay [13] is -27.1% (active); in assay [14] it was -25.3% (active); in assay [15], 83.7%; in assay [16], -91.6% (active); in [17], 40.3%.
In the case of `O=C1C(Cl)C(c2ccccc2Cl)N1n1cnnc1` (centres undefined), the growth in assay [1] was 101%; in assay [2], 102%; in [3], 73.5%; in assay [4] it was 101%; in assay [5] it was 91.1%; in [6] it was 92.9%. The growth was 91.1% in assay [7]; 97.1% in [8]; 104% in assay [10]; 102% in [11]; 95.6% in assay [12]; 94.8% in [13]. The growth in assay [18] was 98.6%; in assay [14] it was 102%; in assay [15], 100%; in [16], 85.3%; in assay [17] it was 91.5%; in assay [19], 93.1%.
Regarding `Oc1ccccc1-c1nc2ccccn2c1NCCN1CCOCC1`, the growth in assay [1] was 100%; in assay [2], 101%; in [3], 76.8%; in [4], 99.2%; in [5], 85.2%; in assay [6], 84%. The growth was 91.9% in assay [7]; 92.4% in [8]; 102% in assay [10]; 83% in assay [11]; 96.2% in assay [12]; 92.7% in assay [13]. The growth is 109% in assay [18]; 96.1% in [14]; 98% in assay [15]; 97.2% in assay [16]; 96.2% in assay [17]; 96.5% in assay [19].
As to `O=[N+]([O-])c1ccccc1C(O)Cc1ccc2ccccc2n1` (centres undefined), the growth in assay [1] was 95.7%; in assay [2], 83.5%; in assay [3], 88%; in assay [4] it was 97.4%; in assay [5], 77.5%; in assay [6], 101%. The growth in assay [7] is 97.4%; in assay [8], 104%; in assay [11], 108%; in [12] it was 89.6%; in assay [13] it was 68.3%; in assay [18] it was 91.2%. The growth is 93.1% in assay [14]; 103% in [15]; 98.4% in assay [16]; 93.3% in [17]; 90% in assay [19].
Regarding `Fc1ccc(Nc2ccc3cc(OCCCN4CCOCC4)ccc3n2)cc1F`, the growth in assay [1] was 55.7%; in assay [2], 76.8%; in [3] it was 65.9%; in assay [4], 36.6%; in [5], 52.8%; in assay [6], -21.4% (active). The growth in assay [7] is 42.9%; in assay [8], 48.6%; in assay [10], 64.2%; in assay [11] it was -12% (active); in assay [12] it was 42.6%; in assay [13], -40.9% (active). Besides, the growth in assay [18] is 61.1%; in assay [14], 59.3%; in [15], 19.7%; in assay [16] it was 37.5%; in assay [17], 30.4%; in assay [19] it was -6.62% (active).
In the case of `COc1cc(-c2cc(-c3ccc(Nc4nc(Nc5ccccc5)nc(Nc5ccc(Cl)cc5)n4)cc3)nc(N)n2)cc(OC)c1OC`, the growth in assay [1] is 46.9%; in assay [2], 75.6%; in [3], 47.2%; in [4], 65.8%; in [5] it was 42.4%; in assay [6] it was 66.3%. Also, the growth in assay [7] is 79.3%; in [8], 44%; in assay [9], 76.6%; in [10] it was 94.7%; in assay [11], 23.8%; in assay [12] it was 59.9%. Besides, the growth is 59% in assay [13]; 78.1% in assay [18]; 86.6% in [14]; 70.5% in assay [15]; 77.4% in assay [16]; 99.4% in assay [17].
`O=C(O)c1ccccc1C(=O)Nc1ccc(Cl)cc1`: the growth in assay [1] was 99.3%; in assay [2], 118%; in assay [3] it was 107%; in assay [4], 106%; in assay [5] it was 97.8%; in assay [6], 91%. For the same compound, the growth in [7] was 85%; in [8], 94%; in assay [9], 107%; in assay [10], 103%; in [11] it was 68.6%; in assay [12] it was 109%. Moreover, the growth is 104% in [13]; 128% in assay [18]; 94.5% in [14]; 101% in assay [15]; 98.6% in assay [16]; 78.3% in [17].
